Inconclusive results are not listed. Active and inactive are the calls of the source. Unless noted, calls come from the whole dose curve; as a rule, active = well fitted curve in the direction sought with a large enough effect; inconclusive = small, poorly fitted or top-dose-only effect, or another doubt; inactive = no such curve, though single readings can be large; an effect the other way counts as inactive or inconclusive.

A short description of assay [1]: Cytometry Cell-Based qHTS for Inhibitors of the mTORC1 Signaling Pathway in MEF cells (AID 2668). Note: potency is the fitted concentration of half-maximal effect. The essentials:
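MEFs (Tsc2-/-, p53-/- stably expressing WT Tsc2) treated 24 h at 37 degree Celsius, fixed, stained with Alexa-488 anti-phospho-rpS6 Ser235/236 and propidium iodide; Acumen laser scanning. Reported as % positive cells, phospho-S6 normalized to PI.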
For orientation: In qHTS, concentration-response curves come from the screen itself.

Assay [2] can be described thus: Validation screen for inhibitors of Lassa infection (AID 463096; calls by dose curve).
The nature of assay [3]: Validation screen for small molecules that induce DNA re-replication in MCF 10A normal breast cells (AID 463097). Note: nearly all actives have a fitted effect of over 60% in size. In short, it runs like this:
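MCF 10A cells exposed to compound 48 hr at 37 C, 5% CO2, then Hoechst-stained 40 min. Laser-scanning imaging of nuclear DNA content (405 nm ex, 500-530 nm em); re-replication scored as rise in nuclei with elevated fluorescence intensity.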

Assay [4] deals with Ubiquitin carboxyl-terminal hydrolase 2 (Homo sapiens) (UniProt O75604). The assay is described as follows: qHTS Validation Assay for Inhibitors of Ubiquitin-specific Protease USP2a Using CHOP2 as the Reporter (AID 463106). The essentials:
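10nM USP2 core + cpd, 30min RT; add 25nM Ub-CHOP2/25nM substrate; 60min RT; FI 485/531nm. Buffer Tris pH 8.0, CaCl2, BME, CHAPS. Norm. to NEM = 100% inhibition; time-zero read flags fluorescent artifacts.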

In assay [5] the target is Tumor susceptibility gene 101 protein (Homo sapiens) (UniProt Q99816). The experiment in a line: qHTS Validation Assay for Iinhibitors of HIV-1 Budding by Blocking the Interaction of PTAP/TSG101 (AID 485342; calls by dose curve). In short, it runs like this:
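Tsg101 binding domain (10 uM) with FITC-labeled PTAP peptide (50 nM) in HEPES pH 7.5 buffer, 20 min at r.t. with compounds. Binding measured by fluorescence polarization.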

A short description of assay [6]: qHTS Validation Assay to Find Inhibitors of Chronic Active B-Cell Receptor Signaling (AID 485345; active = well fitted curve in the direction sought with a large enough effect in the main read-out, with a control signal flat, not every such curve was filed as active). The essentials:
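Read-out: ratio of filter-corrected green (IkappaBalpha fusion) to red (native) luciferase signal in doxycycline-induced TMD8 cells after 4 h at 37C. Titration spanned 46 uM–3 nM; Data were normalised to basal cells and 10 uM MG-132 wells.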

Assay [7] has as its target Beta-2 adrenergic receptor (Homo sapiens) (UniProt P07550). The experiment in a line: qHTS validation assay of beta-arrestin-biased ligands of beta2-adrenergic receptor (AID 485366). The essentials:
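Tango cells expressing recombinant beta2-AR and beta-arrestin with tTA-driven luciferase, in DMEM with 1% FBS. Compounds were titrated up to 46 microM for 18 hr at 37 degrees C. Luminescence was read 15 min after substrate; curves were fitted and class-assigned.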

In assay [8] the target is ATP-dependent 6-phosphofructokinase (Trypanosoma brucei brucei) (UniProt O15648). The assay is described as follows: qHTS Validation Assay to Find Inhibitors of T. brucei phosphofructokinase (AID 485368). Particulars: T. brucei PFK enzyme assay, qHTS 7-point titration; at 57.5 µM (top of the series). In short, it runs like this: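 Activity was read as ADP production by luminescence (ADP-Glo) after 45 min at room temperature. The enzyme was 1.25nM PFK in 0.1M TEA pH 8.0 with 0.5 mM F6P, 0.1mM ATP and 5 mM MgCl2. Compounds were titrated up to 57 uM and % activity normalized to no-enzyme and full-enzyme controls.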

Assay [9] is described as follows: Quantitative high throughput screen for delayed death inhibitors of the malarial parasite plastid, 96 hour incubation (AID 488745). Note: nearly all actives have a fitted effect of over 70% in size. Note: potency is the fitted concentration of half-maximal effect. In short, it runs like this: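 P. falciparum carrying an integrated firefly luciferase reporter, grown in erythrocytes (2% hematocrit, 0.1% parasitemia final) in RPMI 1640/0.5% Albumax, was exposed to compound for 96 h (two generations) at 37 C, 5% CO2. Luminescence decrease indicated growth inhibition.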

A short description of assay [10]: Quantitative high throughput screen for delayed death inhibitors of the malarial parasite plastid, 48 hour incubation (AID 488752). Note: nearly all actives have a fitted effect of over 65% in size. Note: potency is the fitted concentration of half-maximal effect. The essentials:
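Erythrocytes infected with P. falciparum carrying an integrated firefly luciferase reporter (2% hematocrit, 0.1% parasitemia final) were exposed to compounds in RPMI 1640/0.5% Albumax for 48 h at 37 C, 5% CO2. Growth inhibition was scored as reduced luminescence.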

Assay [11] addresses Thioredoxin reductase 1, cytoplasmic (Rattus norvegicus) (UniProt O89049). The assay is described as follows: qHTS Assay for Substrates of Mammalian Selenoprotein Thioredoxin Reductase 1 (TrxR1) (AID 488772).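 Note: NADPH fluorescence in the first read after selenite addition and not the 8 min delta; a drop in NADPH fluorescence below the no-compound background marks a TrxR1 substrate.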 In short, it runs like this:
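Quantitative HTS in Tris-HCl buffer at pH 7.5 with EDTA and Tween-20, using rat TrxR1, 400 uM NADPH and 400 uM selenite (final). A fall in initial NADPH fluorescence relative to background marked substrate behaviour.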

For assay [12] the target is unchanged. The assay is described as follows: qHTS Assay for Inhibitors of Mammalian Selenoprotein Thioredoxin Reductase 1 (TrxR1) (AID 488773).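 Note: drop in NADPH fluorescence over an 8 min run after selenite addition; nearly all actives have a fitted effect of over 40% in size.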 Conditions: Potency: inhibition. The essentials:
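Steps: enzyme (90 nM) plus NADPH (400 uM final), 5 min at ~22 deg C; compound added, 15 min; selenite (400 uM final) added; fluorescence followed for 8 min. Concentration-response curves derived from the normalized delta values.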

In assay [13] the target is Flap endonuclease 1 (Homo sapiens) (UniProt P39748). The experiment in a line: qHTS Validation Assay for the Inhibitors of Human Flap endonuclease 1 (FEN1) (AID 488816). The essentials: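 Readings taken at 0 and 15 min after starting the reaction with 50 nM (final) substrate supplied the signal. Compounds had first sat with 10 nM FEN1 reagent for 15 min at room temperature. Values come from Hill-equation concentration-response fits.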

Assay [14] addresses M-phase phosphoprotein 8 (Homo sapiens) (UniProt Q99549). The experiment in a line: qHTS Validation Assay for Inhibitors for MPP8 Chromodomain Interactions with Methylated Histone Tails (AID 488949). Note: top concentration of the series differs between compounds; nearly all actives have a fitted effect of over 55% in size. The essentials:
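MPP8 (50 nM) was pre-bound to 50 nM biotinylated H3(1-18)K9me3 peptide in PBS pH 7.4 with 0.01% Tween-20. Compounds were then added for 30 min at room temperature, and complex disruption was read by AlphaScreen with streptavidin donor and nickel-chelate acceptor beads.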

The target of assay [15] is Chromobox protein homolog 1 (Homo sapiens) (UniProt P83916). The assay is described as follows: qHTS Validation Assay for Inhibitors of HP1-beta Chromodomain Interactions with Methylated Histone Tails (AID 488953).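 Note: loss of AlphaScreen luminescence from HP1-beta binding biotinylated H3K9me3 peptide; nearly all actives have a fitted effect of over 50% in size.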 In short, it runs like this: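 HP1-beta (50 nM) was preincubated 30 min at room temperature with biotinylated H3(1-18)K9me3 peptide (50 nM) in PBS pH 7.4, 0.01% Tween-20, then with compounds 30 min. AlphaScreen signal was read after streptavidin donor/nickel chelate acceptor beads (10 ug/mL final).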

Assay [16] addresses Methanococcus maripaludis chaperonin (MmCpn) (UniProt Q6LX38). The experiment in a line: High-Throughput Screening for Modulators of Cytosolic Chaperonin Activity: MmCpn Primary Screen (AID 488978).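 Note: 50 nM MmCpn enzyme hydrolysing 30 µM ATP at 37 °C.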 The essentials:
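MmCpn at 50 nM final was preincubated 5 min at RT with compound. ATP was then added at 30 uM final for 10 min at 37 C. ADP formed was detected by Transcreener HTRF (665/590 nm).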

Assay [17] concerns the target Transient receptor potential cation channel subfamily V member 1 (Homo sapiens) (UniProt Q8NER1). The experiment in a line: HTS Assay for Compounds that Act as Enhancers of the Vanilloid Receptor 1 (AID 488979). The essentials: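 Calcium influx kinetics via Fluo-8 (480/520 nm) in TRPV1-expressing cells, 2000/well cultured overnight at 35.5C. Compound-alone read 3 min (agonist phase), followed by EC20 capsaicin challenge for 2 min (enhancer phase).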

The target of assay [18] is Thyrotropin receptor (Homo sapiens) (UniProt P16473). The assay is described as follows: qHTS Assay for Antagonists of the Thyroid Stimulating Hormone Receptor (AID 488980). In short, it runs like this:
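TSHR-transfected HEK293 cells (2000/well) in HEPES-buffered HBSS with 70 uM RO 20-1724 were stimulated with 4 nM TSH (EC80, final) in the presence of compound. cAMP was measured by HTRF competition after lysis and 30 min at RT.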

The target of assay [19] is D(1A) dopamine receptor (Homo sapiens) (UniProt P21728). The assay is described as follows: HTS Assay for Allosteric Agonists of the Human D1 Dopamine Receptor: Primary Screen for Agonists (AID 488981). The essentials:
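Calcium flux in an inducible, force-coupled HEK293 Trex D1 line (overnight at 30 C): agonist mode is the 180 s kinetic read after compound; potentiator mode is the following 180 s read after dopamine at EC20.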

Assay [20] concerns the target DNA polymerase III PolC-type (Bacillus subtilis (strain 168)) (UniProt P13267). The experiment in a line: qHTS Validation Assay for the Inhibitors of DNA Replication in Gram-Positive Bacteria (AID 485295).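 Note: PicoGreen fluorescence of double-stranded DNA made on primed circular M13 template.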 The essentials: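 Reconstituted B. subtilis Pol III holoenzyme (PolC, beta clamp, SSB, primase) preincubated with compound, then M13Gori single-stranded circular template with dNTPs/NTPs added; room temperature reaction. Stopped with EDTA/PicoGreen; dsDNA fluorescence read, EDTA as full-inhibition control.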

Chain of Transient receptor potential cation channel subfamily V member 1 (Homo sapiens) (Q8NER1 whole entry, looked up): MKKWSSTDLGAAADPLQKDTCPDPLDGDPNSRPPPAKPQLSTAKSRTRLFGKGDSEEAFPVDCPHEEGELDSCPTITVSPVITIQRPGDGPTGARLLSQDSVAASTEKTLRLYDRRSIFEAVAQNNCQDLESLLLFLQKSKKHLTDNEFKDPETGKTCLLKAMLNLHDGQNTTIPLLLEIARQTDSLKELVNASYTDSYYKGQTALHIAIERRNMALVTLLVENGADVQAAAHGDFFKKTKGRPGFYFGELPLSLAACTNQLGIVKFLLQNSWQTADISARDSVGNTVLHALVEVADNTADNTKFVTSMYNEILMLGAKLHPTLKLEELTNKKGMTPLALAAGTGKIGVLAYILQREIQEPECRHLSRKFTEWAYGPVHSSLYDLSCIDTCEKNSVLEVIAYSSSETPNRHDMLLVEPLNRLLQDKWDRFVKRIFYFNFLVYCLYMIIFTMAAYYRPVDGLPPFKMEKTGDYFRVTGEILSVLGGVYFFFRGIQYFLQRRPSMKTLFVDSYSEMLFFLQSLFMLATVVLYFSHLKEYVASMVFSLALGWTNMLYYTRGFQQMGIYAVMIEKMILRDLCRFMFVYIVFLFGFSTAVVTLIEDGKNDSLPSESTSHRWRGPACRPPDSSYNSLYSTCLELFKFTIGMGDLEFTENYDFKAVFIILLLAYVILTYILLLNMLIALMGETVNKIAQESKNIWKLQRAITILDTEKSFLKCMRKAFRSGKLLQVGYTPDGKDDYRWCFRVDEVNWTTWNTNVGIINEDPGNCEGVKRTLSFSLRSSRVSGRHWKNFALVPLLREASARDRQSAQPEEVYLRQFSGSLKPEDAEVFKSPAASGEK
Chain of Tumor susceptibility gene 101 protein (Homo sapiens) (Q99816 whole entry, looked up, the tested form may be a part): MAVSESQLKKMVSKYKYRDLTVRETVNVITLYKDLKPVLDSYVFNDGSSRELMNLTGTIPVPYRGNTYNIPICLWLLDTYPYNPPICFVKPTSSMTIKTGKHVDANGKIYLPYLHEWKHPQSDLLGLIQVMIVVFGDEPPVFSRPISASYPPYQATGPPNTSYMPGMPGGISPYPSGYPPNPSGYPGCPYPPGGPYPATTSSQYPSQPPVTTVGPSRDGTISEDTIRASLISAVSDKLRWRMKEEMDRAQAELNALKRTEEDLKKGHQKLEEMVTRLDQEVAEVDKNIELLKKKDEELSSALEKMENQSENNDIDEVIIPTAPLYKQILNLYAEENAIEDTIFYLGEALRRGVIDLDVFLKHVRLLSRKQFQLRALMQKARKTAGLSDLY
Chain of Flap endonuclease 1 (Homo sapiens) (P39748 whole entry, looked up): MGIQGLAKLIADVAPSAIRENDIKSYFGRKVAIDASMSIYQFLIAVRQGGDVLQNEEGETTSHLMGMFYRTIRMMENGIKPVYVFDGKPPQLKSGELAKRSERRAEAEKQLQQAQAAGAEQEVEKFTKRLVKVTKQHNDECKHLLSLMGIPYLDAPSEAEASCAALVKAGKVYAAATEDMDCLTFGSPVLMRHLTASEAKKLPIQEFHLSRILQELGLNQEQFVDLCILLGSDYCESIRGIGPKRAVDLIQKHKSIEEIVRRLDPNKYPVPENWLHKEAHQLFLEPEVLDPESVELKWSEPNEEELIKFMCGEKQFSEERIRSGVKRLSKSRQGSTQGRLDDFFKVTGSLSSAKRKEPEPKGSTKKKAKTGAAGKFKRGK
Chain of Thioredoxin reductase 1, cytoplasmic (Rattus norvegicus) (O89049 whole entry, looked up): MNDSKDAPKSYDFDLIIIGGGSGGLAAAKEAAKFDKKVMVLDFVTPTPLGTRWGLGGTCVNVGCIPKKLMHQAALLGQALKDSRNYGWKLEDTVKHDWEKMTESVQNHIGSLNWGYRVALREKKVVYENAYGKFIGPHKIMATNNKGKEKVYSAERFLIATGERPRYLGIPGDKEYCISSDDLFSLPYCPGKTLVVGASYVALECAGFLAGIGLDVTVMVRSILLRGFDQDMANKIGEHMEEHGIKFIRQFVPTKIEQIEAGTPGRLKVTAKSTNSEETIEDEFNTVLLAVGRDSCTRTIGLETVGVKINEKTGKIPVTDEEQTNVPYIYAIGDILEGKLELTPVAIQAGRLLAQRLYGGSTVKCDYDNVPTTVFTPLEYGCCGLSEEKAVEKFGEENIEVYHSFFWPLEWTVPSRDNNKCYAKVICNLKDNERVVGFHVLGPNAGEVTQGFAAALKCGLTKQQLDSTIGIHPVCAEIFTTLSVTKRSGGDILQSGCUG
Chain of Thyrotropin receptor (Homo sapiens) (P16473 whole entry, looked up): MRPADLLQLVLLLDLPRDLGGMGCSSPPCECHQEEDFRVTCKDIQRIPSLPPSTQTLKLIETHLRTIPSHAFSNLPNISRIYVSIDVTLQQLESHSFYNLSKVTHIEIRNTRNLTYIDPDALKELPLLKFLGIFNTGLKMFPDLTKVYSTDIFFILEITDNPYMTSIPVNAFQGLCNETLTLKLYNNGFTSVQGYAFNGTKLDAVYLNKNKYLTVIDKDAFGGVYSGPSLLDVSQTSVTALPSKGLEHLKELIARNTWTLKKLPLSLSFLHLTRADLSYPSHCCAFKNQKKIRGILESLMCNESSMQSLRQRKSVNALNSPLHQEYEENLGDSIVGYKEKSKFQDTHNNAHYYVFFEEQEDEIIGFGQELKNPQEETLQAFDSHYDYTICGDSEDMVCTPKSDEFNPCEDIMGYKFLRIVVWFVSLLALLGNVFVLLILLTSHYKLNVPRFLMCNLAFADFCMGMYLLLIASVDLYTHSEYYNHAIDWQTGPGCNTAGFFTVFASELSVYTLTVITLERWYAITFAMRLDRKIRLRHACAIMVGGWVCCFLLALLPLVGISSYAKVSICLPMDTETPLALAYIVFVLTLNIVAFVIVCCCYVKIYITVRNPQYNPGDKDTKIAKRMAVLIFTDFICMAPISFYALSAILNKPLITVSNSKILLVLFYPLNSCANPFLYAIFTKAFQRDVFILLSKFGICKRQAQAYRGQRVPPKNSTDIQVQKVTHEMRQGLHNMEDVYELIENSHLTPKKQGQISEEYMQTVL
Chain of M-phase phosphoprotein 8 (Homo sapiens) (Q99549 whole entry, looked up): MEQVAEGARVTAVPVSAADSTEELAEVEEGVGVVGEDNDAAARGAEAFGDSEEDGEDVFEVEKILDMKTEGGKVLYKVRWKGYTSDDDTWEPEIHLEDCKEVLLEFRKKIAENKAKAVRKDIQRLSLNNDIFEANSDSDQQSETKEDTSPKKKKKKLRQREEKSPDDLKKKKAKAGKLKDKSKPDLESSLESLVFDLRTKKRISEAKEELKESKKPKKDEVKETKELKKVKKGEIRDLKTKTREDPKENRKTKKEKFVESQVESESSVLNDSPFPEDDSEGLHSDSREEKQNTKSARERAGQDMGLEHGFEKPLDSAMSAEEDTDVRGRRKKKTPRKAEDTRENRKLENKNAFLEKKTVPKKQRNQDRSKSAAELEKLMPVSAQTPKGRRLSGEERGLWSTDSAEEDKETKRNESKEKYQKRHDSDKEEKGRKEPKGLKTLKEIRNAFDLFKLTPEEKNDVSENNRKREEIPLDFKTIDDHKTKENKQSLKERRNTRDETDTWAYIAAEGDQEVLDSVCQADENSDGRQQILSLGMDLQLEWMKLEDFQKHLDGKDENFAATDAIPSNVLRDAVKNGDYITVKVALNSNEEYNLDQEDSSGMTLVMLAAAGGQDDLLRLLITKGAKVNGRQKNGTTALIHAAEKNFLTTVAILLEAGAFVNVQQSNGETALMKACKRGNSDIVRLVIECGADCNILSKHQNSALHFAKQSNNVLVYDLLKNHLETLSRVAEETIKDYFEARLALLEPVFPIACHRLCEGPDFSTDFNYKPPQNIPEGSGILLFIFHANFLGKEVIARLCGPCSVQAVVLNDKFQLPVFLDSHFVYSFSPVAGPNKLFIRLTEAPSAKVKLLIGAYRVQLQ
Chain of ATP-dependent 6-phosphofructokinase (Trypanosoma brucei brucei) (O15648 whole entry, looked up): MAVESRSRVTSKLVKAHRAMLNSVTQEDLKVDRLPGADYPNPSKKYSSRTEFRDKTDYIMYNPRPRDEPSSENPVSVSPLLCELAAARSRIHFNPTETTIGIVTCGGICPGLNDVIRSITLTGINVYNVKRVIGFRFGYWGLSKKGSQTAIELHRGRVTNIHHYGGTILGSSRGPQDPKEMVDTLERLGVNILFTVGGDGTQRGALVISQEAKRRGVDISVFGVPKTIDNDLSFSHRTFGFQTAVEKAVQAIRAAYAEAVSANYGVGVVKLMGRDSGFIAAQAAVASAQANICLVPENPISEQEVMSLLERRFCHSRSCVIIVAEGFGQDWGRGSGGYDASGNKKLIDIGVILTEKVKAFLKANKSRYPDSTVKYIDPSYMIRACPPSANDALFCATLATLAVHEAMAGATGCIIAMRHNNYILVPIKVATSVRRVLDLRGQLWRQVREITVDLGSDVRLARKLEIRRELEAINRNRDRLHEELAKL
Chain of Beta-2 adrenergic receptor (Homo sapiens) (P07550 whole entry, looked up): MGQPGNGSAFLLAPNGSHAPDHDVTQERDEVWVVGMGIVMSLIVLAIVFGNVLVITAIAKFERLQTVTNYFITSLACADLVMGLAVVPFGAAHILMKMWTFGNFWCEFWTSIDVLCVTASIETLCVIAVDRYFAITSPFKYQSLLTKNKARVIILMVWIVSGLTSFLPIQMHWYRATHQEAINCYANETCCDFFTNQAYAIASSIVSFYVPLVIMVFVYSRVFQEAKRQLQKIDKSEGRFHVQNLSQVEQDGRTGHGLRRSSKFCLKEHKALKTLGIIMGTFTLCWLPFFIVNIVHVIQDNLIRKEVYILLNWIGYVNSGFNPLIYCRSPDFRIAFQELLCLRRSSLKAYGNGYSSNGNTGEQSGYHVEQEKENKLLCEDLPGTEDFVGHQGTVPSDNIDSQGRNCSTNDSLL
Chain of Chromobox protein homolog 1 (Homo sapiens) (P83916 whole entry, looked up): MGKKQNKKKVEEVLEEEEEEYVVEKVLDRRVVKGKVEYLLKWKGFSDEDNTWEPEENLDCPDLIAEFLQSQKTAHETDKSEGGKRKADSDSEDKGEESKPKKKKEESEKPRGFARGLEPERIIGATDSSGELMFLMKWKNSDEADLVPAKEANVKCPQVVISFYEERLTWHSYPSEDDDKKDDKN

For `NC(CCP(=O)(O)O)C(=O)O` (stereo not given), the Potency result in [1], in [2], in [3], in assay [4], in assay [9] and in [10] was “inactive” each time. In addition, the Potency entry in [12], in assay [13], in assay [14], in [15] and in [19] was “inactive” in each case. In addition, the outcome in assay [5], in [6], in [7], in [8], in [11] and in assay [16] was inactive. For the same molecule, the outcome in [17] and in assay [18] was inactive.
For the molecule `NCCc1c[nH]c2ccccc12`, the Potency entry in assay [1], in [2], in assay [3], in assay [20], in assay [9] and in assay [10] was “inactive” in each case. For the same molecule, the Potency entry in assay [13], in [14], in assay [15] and in assay [19] was “inactive” in each case. Further, the outcome in [5], in assay [6], in assay [7], in assay [11], in assay [16] and in assay [17] was inactive. For the same molecule, the outcome in [18] was inactive.
Take `COc1cc(C(O)CN)ccc1O` (stereo not given): the Potency result in assay [1], in assay [2], in assay [3], in assay [9], in assay [10] and in assay [13] was “inactive” each time. For the same molecule, the Potency result in assay [14], in [15] and in assay [19] was “inactive” each time. Further, the result in [5], in assay [6], in [7], in assay [8], in assay [11] and in assay [16] was inactive. Moreover, the result in [17] and in assay [18] was inactive.
For the molecule `O=C(O)Cc1cnc[nH]1`, the Potency entry in assay [1], in assay [2], in assay [3], in assay [9], in assay [10] and in assay [13] was “inactive” throughout. In addition, the Potency result in assay [14] and in assay [19] was “inactive” in each case. In addition, the call in [5], in assay [6], in assay [7], in [8], in assay [11] and in [16] was inactive. The result in assay [17] and in [18] was inactive.
With `C/C=C(/C)C(=O)O[C@H]1C(C)=C2[C@H]([C@@H]1OC(=O)CCCCCCC)[C@@](C)(OC(C)=O)C[C@H](OC(=O)CCC)[C@@]1(O)[C@H]2OC(=O)[C@@]1(C)O`, in assay [1], the Potency was 0.0083 µM (active). Further, the Potency result in assay [4], in [13], in [14] and in assay [15] was “inactive” throughout. Besides, the call in assay [5], in assay [7] and in [16] was inactive.
As to `CC(C)(Sc1ccc(CCN(CCCCC2CCCCC2)C(=O)NC2CCCCC2)cc1)C(=O)O`, in [2], the Potency entry is “inactive”.
Consider `CC[C@@]1(O)C(=O)OCc2c1cc1n(c2=O)Cc2cc3ccccc3nc2-1`, for which the Potency entry in assay [20], in assay [13], in [14] and in assay [19] was “inactive” in each case. Also, the molecule was classed as inactive in assay [5], in assay [7], in [8], in assay [11], in assay [16] and in assay [17]. Also, in assay [18], the outcome was inactive. The Potency in assay [9] is 1.47 µM (active); in assay [10], 2.33 µM (active).
For `C[C@]12CCC3C(CC[C@H]4C[C@H](O)CC[C@]34C)C1CC[C@@H]2C(=O)CO` (stereo not given in full), the Potency entry in [1], in assay [2], in [3], in assay [13], in assay [14] and in assay [15] was “inactive” throughout. For the same molecule, in assay [19], the Potency result was “inactive”. Besides, the call in [5], in assay [7], in assay [8], in [11], in assay [16] and in assay [17] was inactive. For the same molecule, in assay [18], the molecule was classed as inactive.

Values taken from PubChem BioAssay (NCATS).
